For 11 compounds, residual activity results are on record in ChEMBL document CHEMBL2218924, “A broad activity screen in support of a chemogenomic map for kinase signalling research and drug discovery” (Biochem J, 2013).

For experiment [1], the target named is Mitogen-activated protein kinase 11 (Homo sapiens) (UniProt Q15759). Conditions: at 1 µM.
The target is the same in experiment [2]. As to conditions: at 10 µM.
The target of experiment [3] is T1, Mitogen-activated protein kinase 13 (Homo sapiens) (UniProt O15264).
T1 sequence (whole entry): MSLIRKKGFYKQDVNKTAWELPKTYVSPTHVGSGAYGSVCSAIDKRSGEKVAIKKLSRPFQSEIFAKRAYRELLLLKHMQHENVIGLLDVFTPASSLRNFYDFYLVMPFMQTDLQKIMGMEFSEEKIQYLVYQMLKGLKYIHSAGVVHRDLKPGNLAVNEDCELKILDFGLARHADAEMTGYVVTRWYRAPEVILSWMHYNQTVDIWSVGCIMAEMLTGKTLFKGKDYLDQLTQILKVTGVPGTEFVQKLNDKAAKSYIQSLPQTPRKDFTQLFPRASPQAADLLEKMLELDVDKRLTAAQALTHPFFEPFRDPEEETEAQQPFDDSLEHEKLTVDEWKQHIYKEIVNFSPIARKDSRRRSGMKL
As to conditions: at 1 µM.

Experiment [4] deals with T1, Mitogen-activated protein kinase 13 (Homo sapiens). Conditions: at 10 µM.
The target of experiment [5] is T2, Serine/threonine-protein kinase Sgk1 (Homo sapiens) (UniProt O00141).
T2 sequence (whole entry): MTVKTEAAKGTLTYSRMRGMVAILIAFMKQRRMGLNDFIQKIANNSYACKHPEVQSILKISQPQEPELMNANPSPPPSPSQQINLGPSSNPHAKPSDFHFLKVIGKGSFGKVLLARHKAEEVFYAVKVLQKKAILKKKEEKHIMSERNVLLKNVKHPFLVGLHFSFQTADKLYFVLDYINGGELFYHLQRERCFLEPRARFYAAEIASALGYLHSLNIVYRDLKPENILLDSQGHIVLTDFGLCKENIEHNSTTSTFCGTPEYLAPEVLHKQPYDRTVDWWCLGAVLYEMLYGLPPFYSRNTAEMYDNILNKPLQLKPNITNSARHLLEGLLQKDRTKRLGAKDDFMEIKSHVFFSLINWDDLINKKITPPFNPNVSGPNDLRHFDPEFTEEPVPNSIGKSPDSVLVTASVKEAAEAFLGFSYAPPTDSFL
As to conditions: at 10 µM.

For experiment [6], the target named is T3, Serine/threonine-protein kinase Sgk2 (Homo sapiens) (UniProt Q9HBY8).
T3 sequence (whole entry): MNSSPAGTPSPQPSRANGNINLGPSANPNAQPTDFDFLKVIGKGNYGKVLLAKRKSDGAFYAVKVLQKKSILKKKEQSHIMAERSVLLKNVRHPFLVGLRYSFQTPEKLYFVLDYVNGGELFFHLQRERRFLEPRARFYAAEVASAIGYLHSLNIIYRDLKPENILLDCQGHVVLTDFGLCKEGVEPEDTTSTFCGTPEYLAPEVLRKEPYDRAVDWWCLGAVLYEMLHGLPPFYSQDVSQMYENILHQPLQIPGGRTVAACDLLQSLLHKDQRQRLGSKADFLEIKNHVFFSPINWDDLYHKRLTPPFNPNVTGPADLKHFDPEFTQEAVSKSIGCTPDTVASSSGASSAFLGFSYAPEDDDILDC
As to conditions: at 1 µM.

Experiment [7] deals with T3, Serine/threonine-protein kinase Sgk2 (Homo sapiens). Conditions: at 10 µM.
In experiment [8] the target is T4, Serine/threonine-protein kinase Sgk3 (Homo sapiens) (UniProt Q96BR1).
T4 sequence (whole entry): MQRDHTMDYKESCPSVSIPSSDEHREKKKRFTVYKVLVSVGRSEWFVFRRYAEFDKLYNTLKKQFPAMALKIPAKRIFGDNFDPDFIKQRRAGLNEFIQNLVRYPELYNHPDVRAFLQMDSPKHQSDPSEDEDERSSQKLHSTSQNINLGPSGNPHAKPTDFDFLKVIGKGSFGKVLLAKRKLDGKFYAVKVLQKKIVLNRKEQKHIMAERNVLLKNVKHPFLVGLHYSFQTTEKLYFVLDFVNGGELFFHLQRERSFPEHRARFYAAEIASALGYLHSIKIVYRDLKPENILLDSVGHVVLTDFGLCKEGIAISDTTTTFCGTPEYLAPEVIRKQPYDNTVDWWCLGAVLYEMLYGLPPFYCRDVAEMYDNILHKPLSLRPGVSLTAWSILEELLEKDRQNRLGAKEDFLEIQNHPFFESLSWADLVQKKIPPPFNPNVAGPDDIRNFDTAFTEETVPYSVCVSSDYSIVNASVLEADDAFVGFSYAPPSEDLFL
Conditions: at 10 µM.

The target of experiment [9] is Serine/threonine-protein kinase SIK1 (Homo sapiens) (UniProt P57059). As to conditions: at 1 µM.
The target is the same in experiment [10]. Conditions: at 10 µM.
Experiment [11] concerns the target SRSF protein kinase 2 (Homo sapiens) (UniProt P78362). As to conditions: at 1 µM.
For experiment [12] the target is unchanged. Conditions: at 10 µM.
For experiment [13], the target named is Serine/threonine-protein kinase 33 (Homo sapiens) (UniProt Q9BYT3). Conditions: at 1 µM.
The target of experiment [14] is Serine/threonine-protein kinase PLK2 (Homo sapiens) (UniProt Q9NYY3). As to conditions: at 1 µM.
Experiment [15] shares this target. Conditions: at 10 µM.
Experiment [16] has as its target T2, Serine/threonine-protein kinase Sgk1 (Homo sapiens). As to conditions: at 1 µM.
The target in experiment [17] is Tyrosine-protein kinase SYK (Homo sapiens) (UniProt P43405). As to conditions: at 1 µM.
In experiment [18] the target is SRSF protein kinase 1 (Homo sapiens) (UniProt Q96SB4). Conditions: at 1 µM.
The target is the same in experiment [19]. Conditions: at 10 µM.
Experiment [20] concerns the target Serine/threonine-protein kinase 33 (Homo sapiens) (UniProt Q9BYT3). Conditions: at 10 µM.

Chain of Serine/threonine-protein kinase 33 (Homo sapiens) (Q9BYT3 whole entry, looked up): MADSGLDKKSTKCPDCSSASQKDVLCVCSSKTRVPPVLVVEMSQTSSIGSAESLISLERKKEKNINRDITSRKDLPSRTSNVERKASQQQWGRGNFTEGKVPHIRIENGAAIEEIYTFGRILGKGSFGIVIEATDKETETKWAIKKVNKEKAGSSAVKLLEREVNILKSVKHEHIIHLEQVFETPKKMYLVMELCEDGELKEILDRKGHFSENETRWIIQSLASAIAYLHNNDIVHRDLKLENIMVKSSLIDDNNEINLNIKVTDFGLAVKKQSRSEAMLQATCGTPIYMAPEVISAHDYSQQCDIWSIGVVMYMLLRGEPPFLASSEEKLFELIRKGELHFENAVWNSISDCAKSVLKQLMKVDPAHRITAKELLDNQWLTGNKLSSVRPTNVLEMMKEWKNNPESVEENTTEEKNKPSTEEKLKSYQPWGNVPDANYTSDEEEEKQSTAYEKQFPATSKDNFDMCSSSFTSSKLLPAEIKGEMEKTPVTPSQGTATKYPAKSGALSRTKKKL
Chain of SRSF protein kinase 2 (Homo sapiens) (P78362 whole entry, looked up): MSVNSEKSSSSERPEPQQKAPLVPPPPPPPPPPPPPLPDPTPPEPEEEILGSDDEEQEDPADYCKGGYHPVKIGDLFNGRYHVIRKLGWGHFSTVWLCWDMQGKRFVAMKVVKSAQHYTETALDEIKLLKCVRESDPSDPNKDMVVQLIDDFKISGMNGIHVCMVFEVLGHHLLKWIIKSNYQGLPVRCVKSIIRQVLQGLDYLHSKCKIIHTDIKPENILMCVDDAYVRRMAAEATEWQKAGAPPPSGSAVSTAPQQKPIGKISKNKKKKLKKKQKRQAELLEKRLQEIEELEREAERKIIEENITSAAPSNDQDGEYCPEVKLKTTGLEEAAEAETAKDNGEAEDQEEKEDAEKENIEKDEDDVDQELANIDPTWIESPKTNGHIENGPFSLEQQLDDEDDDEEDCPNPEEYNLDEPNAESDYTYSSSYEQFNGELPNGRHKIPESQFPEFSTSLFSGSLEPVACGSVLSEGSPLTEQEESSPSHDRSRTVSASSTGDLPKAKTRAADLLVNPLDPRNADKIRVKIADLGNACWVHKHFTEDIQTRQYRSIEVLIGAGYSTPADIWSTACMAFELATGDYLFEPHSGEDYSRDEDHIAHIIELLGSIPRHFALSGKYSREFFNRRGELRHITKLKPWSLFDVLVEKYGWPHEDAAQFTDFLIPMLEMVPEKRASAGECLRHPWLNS
Chain of Serine/threonine-protein kinase SIK1 (Homo sapiens) (P57059 whole entry): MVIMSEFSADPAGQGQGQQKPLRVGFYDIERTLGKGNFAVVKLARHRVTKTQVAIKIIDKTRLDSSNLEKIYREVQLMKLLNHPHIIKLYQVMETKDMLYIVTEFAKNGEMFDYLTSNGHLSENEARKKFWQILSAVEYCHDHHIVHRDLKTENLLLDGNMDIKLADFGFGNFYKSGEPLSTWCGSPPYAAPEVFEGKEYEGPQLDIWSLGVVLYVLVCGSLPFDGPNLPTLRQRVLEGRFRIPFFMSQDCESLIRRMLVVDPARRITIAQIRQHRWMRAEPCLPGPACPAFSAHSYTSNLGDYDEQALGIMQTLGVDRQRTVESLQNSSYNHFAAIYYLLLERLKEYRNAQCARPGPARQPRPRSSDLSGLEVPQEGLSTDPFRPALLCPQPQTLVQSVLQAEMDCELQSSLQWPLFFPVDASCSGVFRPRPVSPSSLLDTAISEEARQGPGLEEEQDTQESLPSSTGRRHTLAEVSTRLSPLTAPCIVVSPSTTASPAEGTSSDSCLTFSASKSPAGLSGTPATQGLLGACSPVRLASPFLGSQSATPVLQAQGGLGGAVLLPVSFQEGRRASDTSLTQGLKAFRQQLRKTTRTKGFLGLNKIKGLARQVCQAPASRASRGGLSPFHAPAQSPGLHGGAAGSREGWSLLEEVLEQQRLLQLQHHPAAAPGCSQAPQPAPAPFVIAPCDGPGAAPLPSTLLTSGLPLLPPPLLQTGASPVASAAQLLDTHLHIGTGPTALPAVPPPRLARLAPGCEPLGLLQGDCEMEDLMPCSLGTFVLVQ
Chain of SRSF protein kinase 1 (Homo sapiens) (Q96SB4 whole entry): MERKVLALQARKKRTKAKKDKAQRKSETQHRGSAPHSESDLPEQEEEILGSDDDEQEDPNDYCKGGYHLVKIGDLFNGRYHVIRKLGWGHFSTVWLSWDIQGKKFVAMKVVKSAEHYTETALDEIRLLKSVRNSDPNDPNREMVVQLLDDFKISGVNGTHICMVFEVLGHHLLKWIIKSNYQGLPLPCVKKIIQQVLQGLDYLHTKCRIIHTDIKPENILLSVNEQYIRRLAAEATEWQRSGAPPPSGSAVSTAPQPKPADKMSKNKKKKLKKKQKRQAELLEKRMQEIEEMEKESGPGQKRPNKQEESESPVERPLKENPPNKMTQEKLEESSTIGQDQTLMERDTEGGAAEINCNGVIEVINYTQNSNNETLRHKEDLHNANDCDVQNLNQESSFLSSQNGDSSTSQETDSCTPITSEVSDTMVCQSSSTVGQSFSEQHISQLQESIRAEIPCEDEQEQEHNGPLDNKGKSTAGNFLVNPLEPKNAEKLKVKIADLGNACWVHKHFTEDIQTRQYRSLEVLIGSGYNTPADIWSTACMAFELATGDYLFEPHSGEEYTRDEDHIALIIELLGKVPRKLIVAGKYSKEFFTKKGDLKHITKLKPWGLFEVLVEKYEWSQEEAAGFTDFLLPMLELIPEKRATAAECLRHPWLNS
Chain of Mitogen-activated protein kinase 11 (Homo sapiens) (Q15759 whole entry): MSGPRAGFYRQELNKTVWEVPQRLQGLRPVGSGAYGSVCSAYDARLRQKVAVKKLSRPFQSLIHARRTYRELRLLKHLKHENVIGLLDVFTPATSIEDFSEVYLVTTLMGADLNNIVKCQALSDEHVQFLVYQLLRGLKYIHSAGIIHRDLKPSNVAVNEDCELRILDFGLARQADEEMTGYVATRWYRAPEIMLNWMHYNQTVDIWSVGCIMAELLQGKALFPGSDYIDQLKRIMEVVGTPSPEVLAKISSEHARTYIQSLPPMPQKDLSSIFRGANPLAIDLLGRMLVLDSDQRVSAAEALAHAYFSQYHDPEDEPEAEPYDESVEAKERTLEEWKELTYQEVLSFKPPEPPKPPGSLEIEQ
Chain of Serine/threonine-protein kinase PLK2 (Homo sapiens) (Q9NYY3 whole entry, looked up): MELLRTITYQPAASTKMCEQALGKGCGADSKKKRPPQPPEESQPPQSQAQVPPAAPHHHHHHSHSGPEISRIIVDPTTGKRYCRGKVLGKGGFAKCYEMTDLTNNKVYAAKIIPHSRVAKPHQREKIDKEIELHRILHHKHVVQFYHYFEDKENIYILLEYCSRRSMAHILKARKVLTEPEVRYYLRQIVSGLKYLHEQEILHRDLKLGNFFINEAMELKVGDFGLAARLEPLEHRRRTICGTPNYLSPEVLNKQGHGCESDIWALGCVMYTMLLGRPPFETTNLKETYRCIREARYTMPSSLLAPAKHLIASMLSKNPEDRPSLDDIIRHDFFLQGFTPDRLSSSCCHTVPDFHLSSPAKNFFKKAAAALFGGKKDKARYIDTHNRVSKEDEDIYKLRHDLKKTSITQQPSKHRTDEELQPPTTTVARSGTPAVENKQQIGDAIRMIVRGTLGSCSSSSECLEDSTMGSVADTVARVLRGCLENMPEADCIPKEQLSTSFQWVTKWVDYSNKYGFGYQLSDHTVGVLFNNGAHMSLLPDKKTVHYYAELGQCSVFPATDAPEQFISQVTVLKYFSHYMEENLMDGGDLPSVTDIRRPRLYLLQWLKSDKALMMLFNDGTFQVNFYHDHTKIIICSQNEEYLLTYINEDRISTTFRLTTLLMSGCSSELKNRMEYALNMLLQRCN

Turning to `Cc1cccc(-c2[nH]c(C(C)(C)C)nc2-c2ccc3c(c2)OCO3)n1`, the residual activity came out at 97% in [1]; 64% in [2]; 106% in experiment [3]; 99% in experiment [4]; 89% in [5]; 89% in experiment [6]. Moreover, the residual activity in [7] was determined as 87%; in experiment [8], 98%; in experiment [9], 90%; in experiment [10], 62%; in [11], 106%; in experiment [12], 98%. Besides, the residual activity is 93% in experiment [13], 105% in [14] and 100% in [15].
`O=C1Nc2ccc(Br)cc2/C1=C\c1cc2c([nH]1)CCCC2`: the residual activity in [1] was 98%; in [2], 79%; in experiment [3], 111%; in experiment [4], 109%; in experiment [16] it was 104%; in experiment [5] it was 84%. In addition, the residual activity is 111% in experiment [6]; 109% in [7]; 97% in experiment [9]; 107% in experiment [10]; 105% in experiment [14]; 99% in experiment [15]. Also, the residual activity in [17] stood at 123%.
With `Cc1cc2ncc(-c3ccccc3)nc2cc1C`, the residual activity in [4] was 102%; in [16], 102%; in [5] it was 102%; in [6], 99%; in [7], 107%; in experiment [8] it was 90%. The residual activity in [9] worked out at 80%; in experiment [10], 110%; in [18], 108%; in [19], 97%; in experiment [11], 104%; in experiment [12], 102%. Besides, the residual activity came out at 100% in experiment [13]; 98% in experiment [20]; 101% in experiment [14]; 106% in [15]; 125% in [17].
As for `Cc1nc(-c2ccccc2)c(-c2ccncc2)o1`, the residual activity was determined as 105% in experiment [1]; 58% in [2]; 107% in experiment [3]; 103% in experiment [4]; 107% in experiment [16]; 86% in experiment [5]. In addition, the residual activity worked out at 126% in experiment [6]; 89% in experiment [7]; 91% in [8]; 138% in experiment [9]; 100% in experiment [10]; 111% in experiment [18]. Also, the residual activity in [19] is 109%; in [11], 98%; in experiment [12], 81%; in experiment [13] it was 103%; in experiment [20] it was 102%; in [14], 108%. Besides, the residual activity in experiment [15] worked out at 104%; in experiment [17] it was 112%.
For `Cc1ccc(S(=O)(=O)/C=C/C#N)cc1`, the residual activity in [2] worked out at 104%; in experiment [3] it was 104%; in [4], 103%; in [16], 76%; in [5], 104%; in experiment [6] it was 97%. In addition, the residual activity worked out at 101% in experiment [7]; 81% in experiment [8]; 81% in experiment [9]; 97% in [10]; 101% in experiment [18]; 93% in [19]. In addition, the residual activity in experiment [11] came out at 95%; in experiment [12], 95%; in experiment [13], 103%; in experiment [20] it was 96%; in experiment [14] it was 98%; in experiment [15], 85%. Moreover, the residual activity in [17] is 104%.
In the case of `Cn1cnc2cc3c(Nc4cccc(Br)c4)ncnc3cc21`, the residual activity in experiment [2] is 89%; in [3], 107%; in [4], 99%; in [16], 102%; in experiment [5], 91%; in [6], 94%. Moreover, the residual activity in [7] was 72%; in [8] it was 89%; in experiment [9], 69%; in experiment [10] it was 9%; in [18] it was 100%; in experiment [19], 91%. Moreover, the residual activity in experiment [11] stood at 94%; in experiment [12] it was 87%; in experiment [13], 93%; in experiment [20], 95%; in experiment [14], 106%; in experiment [15], 98%. Besides, in [17], the residual activity came out at 129%.
Turning to `Nc1cccc(-c2cc3c(Oc4cccc(O)c4)ncnc3[nH]2)c1`, the residual activity was 28% in experiment [1]; 7% in [2]; 105% in experiment [3]; 91% in [4]; 96% in experiment [16]; 96% in experiment [5]. The residual activity came to 101% in experiment [6]; 73% in experiment [7]; 8% in experiment [9]; 2% in [10]; 103% in experiment [18]; 80% in experiment [19]. The residual activity in experiment [11] was 101%; in experiment [12], 71%; in experiment [13], 90%; in experiment [20] it was 61%; in experiment [14], 96%; in [15], 65%. Besides, in experiment [17], the residual activity was 18%.
Turning to `C[C@@H](N)[C@H]1CC[C@H](C(=O)Nc2ccncc2)CC1`, the residual activity in experiment [1] came out at 114%; in experiment [2] it was 120%; in [3], 112%; in [4] it was 111%; in experiment [16], 100%; in experiment [5], 94%. In addition, the residual activity in experiment [6] is 97%; in [7], 96%; in [8], 105%; in experiment [10], 115%; in experiment [18], 95%; in experiment [19], 103%. Further, the residual activity in experiment [11] amounted to 103%; in experiment [12], 113%; in experiment [13], 106%; in [14] it was 100%; in experiment [15], 101%; in experiment [17], 110%.
On to `CCOc1cc2ncnc(Nc3cccc(Br)c3)c2cc1OCC`, for which the residual activity in [1] came to 94%; in [2] it was 50%; in experiment [3], 91%; in experiment [4] it was 90%; in [16], 107%; in experiment [5], 89%. In addition, the residual activity in experiment [6] came out at 68%; in experiment [7], 60%; in experiment [8], 73%; in [9], 83%; in [10], 102%; in experiment [18], 83%. Moreover, the residual activity in experiment [19] was 91%; in experiment [11], 102%; in [12], 91%; in experiment [20], 92%; in experiment [14], 99%; in experiment [15], 88%. In addition, the residual activity in experiment [17] was found to be 111%.
For the compound `c1ccc(-c2n[nH]cc2-c2ccnc3ccccc23)nc1`, the residual activity in [1] was 99%; in experiment [2] it was 76%; in [3], 106%; in [4], 101%; in experiment [16], 97%; in [5], 95%. The residual activity amounted to 69% in experiment [7]; 99% in experiment [9]; 104% in experiment [10]; 106% in [18]; 108% in [19]; 87% in experiment [12]. The residual activity is 97% in experiment [13], 94% in [20], 102% in experiment [14] and 96% in experiment [15].
In the case of `N#Cc1cnc2cnc(NCc3cccnc3)cc2c1Nc1ccc(F)c(Cl)c1`, the residual activity in experiment [1] was determined as 119%; in [3], 96%; in experiment [4], 95%; in experiment [6] it was 79%; in experiment [7], 63%; in experiment [9] it was 101%. In addition, the residual activity in experiment [10] amounted to 97%; in experiment [18] it was 100%; in experiment [19], 78%; in [11] it was 102%; in [12], 76%; in experiment [13], 99%. For the same compound, the residual activity is 77% in experiment [20], 101% in experiment [14], 101% in experiment [15] and 2% in [17].
